Source: PubChem BioAssay (several laboratories)
Most compounds without a hit are left out; they make up all but 2.1% or so of the library.
HIF activator = HIF pathway transcriptional activation | U2OS HRE-luciferase reporter, luminescence; normalized: DMSO 0%, desferrioxamine 100% | activation, % at 7.5 µM (by protocol) | actives 0.32% (n = 300,000) | AID 1910;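 active = mean activation of at least 10% of the iron chelator positive control signal, with at least half of replicates also reaching 10%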
Platelet DG rel = modulates dense granule release in human platelets; human platelet-rich plasma, SFLLRN dense granule ATP release, luminescence; inhibition, %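 (compounds screened at 7.5 µM in platelet-rich plasma)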; actives 0.22% (n = 300,000); AID 1663;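 active = mean replicate score, as percent of positive control, at or above 50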
KLF5 inh = inhibitors of KLF5 expression. DLD-1 KLF5 promoter-luciferase reporter, luminescence. inhibition, % at 5 µM. actives 0.23% (n = 290,000). AID 1700;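 active = inhibition above a per-plate limit of that plate's mean compound inhibition plus 3 SD, cut at about 60% in these data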;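 also: 0% = DMSO wells and 100% = LY294002 at 200 µM; higher means less KLF5 promoter-driven luciferase light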
aSyn 5UTR inh = 5' untranslated region of α-synuclein, MLPCN primary screen; alpha-synuclein 5'UTR reporter, inhibitor activity; inhibition, % (tested at 7.5 µM); actives 0.82% (n = 300,000); AID 1813; in the data active = inhibition above about 60%;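 also: H4 neuroglioblastoma cells stably carrying SNCA 5'UTR luciferase fusion; 0% = DMSO wells and 100% = positive control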
Wee1 degr inh = blocks degradation of human Wee1 kinase. P30291. HeLa Luc-Wee1K328M stability, luciferase luminescence; 100% = proteasome inhibitor MG132 effect. reporter increase, % at 5 µM. actives 1.2% (n = 220,000). AID 1321;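 active = activation above the mean of all tested compounds plus 3 SD, set per screening run, cut at about 8.8% in these data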;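 also: cells exposed to compound for 20 h before luminescence read; 0% = DMSO alone and 100% = MG132 at 30 µM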
Target sequence (P30291 whole entry K328M): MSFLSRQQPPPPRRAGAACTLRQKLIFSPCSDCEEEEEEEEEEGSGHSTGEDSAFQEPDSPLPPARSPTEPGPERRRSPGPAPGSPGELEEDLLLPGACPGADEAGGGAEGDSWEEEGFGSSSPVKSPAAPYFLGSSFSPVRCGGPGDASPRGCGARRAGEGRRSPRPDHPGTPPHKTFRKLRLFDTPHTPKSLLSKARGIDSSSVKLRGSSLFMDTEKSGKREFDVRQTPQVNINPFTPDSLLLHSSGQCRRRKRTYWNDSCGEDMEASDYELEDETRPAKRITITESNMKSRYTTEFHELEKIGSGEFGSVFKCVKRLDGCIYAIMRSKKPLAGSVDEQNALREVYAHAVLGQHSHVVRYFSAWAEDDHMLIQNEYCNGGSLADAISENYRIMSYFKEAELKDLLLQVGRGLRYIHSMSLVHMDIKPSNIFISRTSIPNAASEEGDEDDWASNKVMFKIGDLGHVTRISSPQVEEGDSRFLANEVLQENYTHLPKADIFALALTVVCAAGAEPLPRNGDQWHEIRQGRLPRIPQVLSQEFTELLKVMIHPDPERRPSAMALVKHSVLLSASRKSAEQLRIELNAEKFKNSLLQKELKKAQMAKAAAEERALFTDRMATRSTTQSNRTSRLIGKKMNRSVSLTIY
Starred values were filed as active, the others as inactive; ? = inconclusive; nt = not tested or not shown.

SMILES | HIF activator | Platelet DG rel | KLF5 inh | aSyn 5UTR inh | Wee1 degr inh
O=C1CC(c2ccccc2)CC(O)=C1C=Nc1ccc(Cl)cc1 (centres undefined) | 0 | -13 | -20 | -34 | -3
COc1ccc(/C=N/Nc2ncnc3sc4c(c23)CCCC4)cc1OC | 10* | 0 | 1 | -56 | 0
COc1ccc(-n2nc3c(N4CCC(C(=O)NCCc5ccccc5C)CC4)nnc(C)c3c2C)cc1 | -1 | 2 | -21 | 19 | nt
COc1cc2c(cc1OC)-c1cc(Nc3ccccc3C)nc(=O)n1CC2 | 0 | 93* | -54 | 55 | nt
CCOc1ccc(C(=O)NCC(=O)OCc2cc([N+](=O)[O-])cc3c2OCOC3)cc1OCC | 0 | 2 | 5 | 9 | -1
O=C(NCCc1ccc(Cl)cc1)c1cccc(NC2=NC3CS(=O)(=O)CC3S2)c1 (centres undefined) | 0 | -5 | 9 | 2 | nt
NC(=O)c1c(NC(=O)c2ccc([N+](=O)[O-])o2)sc2c1CCCC2 | 3 | -2 | 24 | 95* | nt
CC/C(C)=N\N=C\c1c(O)n(CC)c2cc(C3=NNC(=O)CC3)ccc12 | -1 | 75* | -7 | 28 | 0
O=C1Nc2ccc(Cl)cc2/C1=C/C1CC=CCC1 (centres undefined) | 394* | 15 | -1 | -22 | 1
CN1C=CC(=C2C(=O)c3ccccc3C2=O)C=C1 | 0 | 1 | -122 | 14 | 4
CC(CCc1ccccc1)NC(=O)/C=C/c1ccccc1 (centres undefined) | 1 | 11 | 10 | -6 | 0
CCOc1ccc(-c2cc(CCCC(=O)Nc3cc(OC)ccc3OC)no2)cc1 | -3 | 4 | -12 | 83* | -2
O=C1/C(=C/Nc2ccc3c(c2)OCO3)CCc2ccccc21 | 1 | ? | -90 | 96* | -6
O=C(CN1C(=O)/C(=C\c2ccccc2Cl)Oc2ccccc21)NCc1cccnc1 | 0 | 7 | -21 | -13 | 2
Cc1sc2cc3c(c(C(=O)c4ccccc4)[n+]2c1C)-c1cccc2cccc-3c12 | 11* | -3 | -1 | 37 | -1
C/C(=N\NC(=O)C1COc2ccccc2O1)c1ccccn1 (centres undefined) | 1 | 10 | -15 | 98* | -2
CCOc1ccc(NC(=O)CC2C(=O)Nc3ccccc3N2C(=O)c2ccccc2)cc1 (centres undefined) | 26* | -11 | -7 | 6 | 7
O=C(Nc1ccccc1F)c1c[nH]c(=O)[nH]c1=O | 0 | 66* | -11 | -10 | -3
CC(C)C[C@H](NC(=O)C1CC(=O)N(c2ccc(F)cc2)C1)C(=O)N1CCCCC1 (some centres undefined) | 0 | -3 | -11 | -26 | nt
Cc1ccc(OCC(=O)Nc2c[nH]c(=O)[nH]c2=O)cc1C | 0 | 4 | -9 | 20 | -4
CCN(C(=O)COC(=O)c1cc(-c2ccc3cc(OC)ccc3c2)nc2ccccc12)C1CCS(=O)(=O)C1 (centres undefined) | 1 | 15 | -35 | 67* | 1
CN(Cc1nccs1)C(=O)C1CCC(=O)N(CCc2ccc(Cl)cc2)C1 (centres undefined) | 0 | -7 | -15 | 1 | nt
NC(=O)CCCc1nc(-c2ccccc2Cl)no1 | 0 | 5 | -6 | 11 | 10*
Cc1nc2ccccc2c(-c2ccccc2)c1CC(=O)O | 0 | 0 | 8 | 2 | -2
O=C(COc1ccc(-c2ccccc2)cc1)NNC(=O)Nc1ccc(F)cc1F | 0 | 2 | -24 | -7 | nt
SMILES | HIF activator | Platelet DG rel | KLF5 inh | aSyn 5UTR inh | Wee1 degr inh
CCN(Cc1ccccc1)c1ccc(/C=N/N=C(N)N)cc1 | -5 | -1 | -30 | 94* | -2
O=C(c1ccc(Cl)c(S(=O)(=O)N2CCCCCC2)c1)N1CCCC1 | 0 | 6 | -4 | -1 | 0
CCC(OC(=O)CNS(=O)(=O)c1ccccc1)C(=O)c1ccccc1 (centres undefined) | 0 | -1 | -1 | 11 | nt
CCOc1ccc(C(=O)Nc2ccc3nc(N4CCN(CC)CC4)cc(C)c3c2)cc1 | -1 | -1 | -25 | 67* | nt
CCCCn1c(N)c(N(CCOC)C(=O)COC(=O)COc2cccc(C(C)=O)c2)c(=O)[nH]c1=O | -2 | -2 | nt | 5 | nt
Cc1cccc(NC(=O)COc2cccc3c2CCN(C)C3=O)c1C | 9.8* | 21 | -25 | -16 | 1
COc1cccc(OCc2cc(C(=O)N3CCNC(=O)C3Cc3ccccc3)no2)c1 (centres undefined) | 2 | 11 | -35 | -74 | nt
O=C1CCCN1CCC(=O)N1CCCC(Nc2ccc(F)c(F)c2)C1 (centres undefined) | 1 | 4 | -54 | 6 | nt
Cc1cccnc1NC(=O)c1ccc(C(=O)c2ccccc2)cc1 | 0 | 0 | nt | -11 | nt
CSC1=NC(C(Cl)(Cl)Cl)N=C(c2ccc(C)cc2)N1 (centres undefined) | 0 | -6 | 53 | 118* | 8
O=C(Nc1ccc(N2CCOCC2)cc1)c1cnsn1 | -3 | 13 | 16 | 106* | -3
Cc1[nH]c(C)c2c(=O)n(-c3ccccc3)ncc12 | 1 | 3 | -50 | -23 | 14*
Nc1nonc1-n1nnc(C(=O)N/N=C/c2ccccc2)c1CN1CCc2ccccc21 | -1 | 12 | -22 | -7 | nt
O=C(Nc1cccc(O)c1)c1noc2c1CCc1ccccc1-2 | -2 | 51* | -10 | 33 | 4
Cc1c(NC(=O)C(C)Oc2ccc(Br)cc2Cl)c(=O)n(-c2ccccc2)n1C (centres undefined) | 0 | 10 | nt | 16 | nt
Cc1ccc(C)c(S(=O)(=O)Nc2ccc(C(=O)NCCCN3CCOCC3)cc2)c1 | 0 | 4 | nt | 4 | nt
Cc1ccc2nc(N3CC(=O)Nc4ccccc43)nc(-c3ccccc3)c2c1 | nt | nt | 13 | nt | 9.6*
COc1ccc(Cc2nnc(SCC(=O)c3ccc4c(c3)NC(=O)CO4)o2)cc1 | -1 | 1 | nt | 6 | nt
CCCCCN(C(=O)NC(=O)Nn1cnnc1)S(C)(=O)=O | 0 | -2 | -7 | 6 | 9.9*
O=C(O)c1cnc(-c2ccccc2)nc1C(F)(F)F | 0 | -1 | -45 | 11 | 11*
CN(CCNC(=O)CCNC(=O)Cn1ccc2ccccc2c1=O)Cc1ccccc1 | 0 | -4 | -18 | 0 | -1
Clc1ccccc1-c1nnc2sc(-c3ccncc3)nn12 | 1 | 9 | -56 | -18 | 0
O=C(Nc1ccc(N2CCCC2)c(Cl)c1)c1ccc([N+](=O)[O-])o1 | nt | nt | -5 | nt | 6
C/C(=N\Nc1nc2ccccc2[nH]1)c1ccccn1 | 179* | 5 | 45 | 87* | nt
C=CCn1c(SCC(=O)NC2CCS(=O)(=O)C2)nc2scc(C3CC3)c2c1=O (centres undefined) | 0 | -1 | -4 | 13 | 9.7*
CNC(C)C#Cc1c(-c2cc(OC)c(OC)c(OC)c2)noc1C (centres undefined) | -1 | 7 | 17 | -39 | nt
Cc1ccc(C)c(C(=O)NC(C)c2ccc(-n3ccnc3)cc2)c1 (centres undefined) | 1 | -5 | -5 | 2 | nt
Cn1c(=O)oc2cc(S(=O)(=O)N3CCCC(C(=O)NC4CCCc5ccccc54)C3)ccc21 (centres undefined) | 0 | -5 | -25 | 63* | -1
Cc1cc(NS(=O)(=O)c2ccc(NC(=O)Nc3ccc4c(c3)OCO4)cc2)no1 | 1 | 12 | -63 | -71 | 8.9*
Cc1nnc(-c2ccccc2)nc1N(C)C | 701* | -1 | 0 | 2 | -2
